Results on nine compounds are retold here after PubChem BioAssay (NCATS).

The structures appear in SMILES notation. Inconclusive results are not listed. The source made the active and inactive calls. Unless noted, calls follow the shape of the dose curve; as a rule, active = well fitted curve in the direction sought with a large enough effect; inconclusive = small, poorly fitted or top-dose-only effect, or another doubt; inactive = no such curve, though single readings can be large; an effect the other way counts as inactive or inconclusive.

Assay [1] in a line: qHTS drug screen for cell cycle checkpoint inhibitors in PARPi-resistant BRCA-mutant ovarian cancer cell lines. (AID 1963452; calls by dose curve). The note with it: PEO1/OlaR viability, CellTiter-Glo luminescence, 96 h, stronger effect = lower value. The method, boiled down: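 PEO1, PEO4 and PEO1/OlaR ovarian cancer cells, 600 per well, exposed 96 h at 37C to a dilution series. Viability read by CellTiter-Glo luminescence, normalized to DMSO and empty wells; activity summarized as Z-AUC.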

Assay [2] is described as follows: qHTS for identification of novel therapeutic agents for treatment of microphthalmiaassociated transcription factor (MiT) renal cell carcinoma (RCC) (AID 1963991). As to conditions: CellTiter-Glo, 48 h, stronger effect = lower value. The gist of the method: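 Three TFE3-fusion RCC lines (UOK109, UOK124, UOK145), 500 cells/well in complete medium, were treated with MIPE 4.0 compounds for 48 hours at 37 C. Viability was by CellTiter-Glo luminescence, normalized to DMSO (100%) and empty wells (0%); curves fitted over 11 concentrations.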
For orientation: qHTS replaces the single test concentration by a dilution series.

Assay [3] has as its target Cytochrome P450 2C9 (Homo sapiens) (UniProt P11712). The assay can be described thus: qHTS for inhibitors of CYP2C9 against the NCATS DSHEA and TCM libraries (AID 1919973).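 Also: luminogenic pro-luciferin CYP2C9 substrate turned into luciferin with NADPH regeneration; % is scaled to controls: 0 for no effect and ±100 for the full control effect.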 As to conditions: recombinant CYP2C9 enzyme activity, luminescence; series mostly up to 34.1 µM. The gist of the method: (§1)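 Luminescent P450-Glo format: compounds preincubated 15 min with enzyme and luciferin substrate, reaction run 30-45 min after NADPH regeneration solution. Intraplate controls: ketoconazole for CYP3A4 and CYP2C19, sulfaphenazole for CYP2C9.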

The target in assay [4] is Cytochrome P450 2C19 (Homo sapiens) (UniProt P33261). The experiment in a line: qHTS for inhibitors of CYP2C19 against the NCATS DSHEA and TCM libraries (AID 1919974).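 Also: luminescence from luciferin released by CYP2C19 oxidation of a pro-luciferin substrate; % is scaled to controls: 0 for no effect and ±100 for the full control effect.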 The note with it: CYP2C19 enzyme inhibition, luminescence qHTS; series mostly up to 34.1 µM. The gist of the method:
as §1

A short description of assay [5]: KB-3-1 P-gp reporter qHTS against the NCATS DSHEA and TCM libraries (AID 1919975). Also: potency is read from the fitted curve at half-maximal effect. As to conditions: KB-3-1 parental cells, CellTiter-Glo luminescence viability, 72 h; series mostly up to 26.1 µM. The gist of the method: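 Cell viability by CellTiter-Glo luminescence following ~72 h compound exposure (concentration-response). Uses parental, non-P-gp-overexpressing KB-3-1 line, 500 cells/well in DMEM/10% FBS, attached ~4 h before dosing.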

The nature of assay [6]: qHTS Counterscreen for compound interference against the NCATS DSHEA and TCM libraries (AID 1919978).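 Also: compounds preincubated with 1 µM D-luciferin or buffer before detection reagent; % of control where 0% means no effect.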 As to conditions: firefly luciferase detection reagent interference, luminescence. The gist of the method:
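With 1 uM D-luciferin or phosphate buffer only, compounds at final 19.5 nM–39.8 uM were incubated for 15 min at room temperature. Luciferase detection reagent was then added, and luminescence was measured after a further 30 min at room temperature.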

Assay [7] can be described thus: Dual reporter qHTS for agonist of Pregnane X Receptor (hPXR) against the NCATS DSHEA and TCM libraries: Fluorescence readout (AID 1920058). Also: 0% is about no effect. As to conditions: PXR dual reporter cells; series mostly up to 40 µM. The gist of the method: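 hPXR-Luc HepG2 cells, 2000/well in charcoal-stripped serum, attached 5 h, dosed for ~24 h at 37 °C. Fluorescence read is CellTiter-Fluor viability (Ex/Em 405/540 nm); rifampicin positive, tetraoctyl ammonium bromide (92 µM) cytotoxicity controls.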

Assay [8] has as its target Nuclear receptor subfamily 1 group I member 2 (Homo sapiens) (UniProt O75469). The assay can be described thus: Dual reporter qHTS for agonist of Pregnane X Receptor (hPXR) against the NCATS DSHEA and TCM libraries: Luminescence readout (AID 1920059). Also: 0% is about no effect. As to conditions: hPXR dual reporter cells, luciferase luminescence agonist; series mostly up to 40 µM. The method, boiled down:
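Luminescent PXR reporter read (ONE-Glo) after a CellTiter-Fluor viability read, following 24 h, 37C treatment of HepG2 cells stably carrying hPXR-Luc.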

Assay [9] shares this target. The experiment in a line: Dual reporter qHTS for antagonist of Pregnane X Receptor (hPXR) against the NCATS DSHEA and TCM libraries: Luminescence Readout (AID 1920060). Also: 0% is about no effect. The note with it: hPXR dual reporter cells, luciferase luminescence, antagonist mode; series mostly up to 40 µM. The method, boiled down: (§2)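 hPXR-Luc HepG2 cells exposed 24 h at 37 C to compounds with 2 uM rifampicin in antagonist mode; luciferase luminescence measured by ONE-Glo, with CellTiter-Fluor viability read beforehand.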

Assay [10] is described as follows: Dual reporter qHTS for antagonist of Pregnane X Receptor (hPXR) against the NCATS DSHEA and TCM libraries: Fluorescence Readout (AID 1920061). Also: 0% is about no effect. The note with it: PXR dual reporter cells, antagonist mode; series mostly up to 40 µM. The gist of the method: as §2
Assay [11] can be described thus: qHTS profiling for inhibitors of Plasmodium falciparum proliferation (AID 504749). Also: potency is read from the fitted curve at half-maximal effect; nearly all actives have a fitted effect of over 60% in size. As to conditions: P. falciparum in erythrocytes, SYBR Green DNA, 72 h. The gist of the method: (§3)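 Infected RBCs, 0.3% parasitemia/2.5% Hct final; cpd 72 h, 37 C, 5% CO2; lysis buffer with saponin/triton/SYBR Green I, o/n RT dark; FI 485/535; norm. to artemisinin (0.29 uM) and DMSO.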

A further assay has as its system 3D7. The assay is described as above. The note with it: P. falciparum in erythrocytes, SYBR Green DNA, 72 h; series mostly up to 28.7 µM. The method, boiled down: as §3
In another assay the test system is 7G8. The assay is described as above. As to conditions: P. falciparum in erythrocytes, SYBR Green DNA, 72 h; series mostly up to 28.7 µM. The method, boiled down:
as §3

For a further assay, the system named is AA1029. Described as above. The note with it: P. falciparum in erythrocytes, SYBR Green DNA, 72 h; series mostly up to 28.7 µM. The gist of the method: as §3
The test system of a further assay is AS120. Described as above. As to conditions: P. falciparum in erythrocytes, SYBR Green DNA, 72 h; series mostly up to 28.7 µM. The gist of the method:
as §3

For the next assay, the system named is ATS189. Described as above. As to conditions: P. falciparum in erythrocytes, SYBR Green DNA, 72 h; series mostly up to 28.7 µM. The gist of the method: as §3
In a further assay the test system is ATS95. The description is as above. The note with it: P. falciparum in erythrocytes, SYBR Green DNA, 72 h; series mostly up to 28.7 µM. The gist of the method:
as §3

For a further assay, the system named is C2A. The description is as above. As to conditions: P. falciparum in erythrocytes, SYBR Green DNA, 72 h; series mostly up to 28.7 µM. The gist of the method: as §3
The next assay relates to CP185. Described as above. The note with it: P. falciparum in erythrocytes, SYBR Green DNA, 72 h; series mostly up to 28.7 µM. The gist of the method:
as §3

[12] abbreviates: measured here: PEO1 parental Z-AUC.

Nuclear receptor subfamily 1 group I member 2 (Homo sapiens), sequence (O75469 whole entry, looked up): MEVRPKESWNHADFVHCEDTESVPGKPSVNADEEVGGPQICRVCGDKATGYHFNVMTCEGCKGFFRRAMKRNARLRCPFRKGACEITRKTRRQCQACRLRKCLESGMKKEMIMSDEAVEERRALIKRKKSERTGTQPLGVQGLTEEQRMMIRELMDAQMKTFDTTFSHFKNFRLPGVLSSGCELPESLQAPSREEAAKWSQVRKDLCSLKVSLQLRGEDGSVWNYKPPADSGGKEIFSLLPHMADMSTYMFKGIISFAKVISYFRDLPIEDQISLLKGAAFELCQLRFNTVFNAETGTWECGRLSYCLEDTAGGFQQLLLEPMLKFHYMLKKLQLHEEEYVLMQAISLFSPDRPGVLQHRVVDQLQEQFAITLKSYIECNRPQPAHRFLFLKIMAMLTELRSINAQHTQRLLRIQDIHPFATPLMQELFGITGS
Cytochrome P450 2C19 (Homo sapiens), sequence (P33261 whole entry, looked up): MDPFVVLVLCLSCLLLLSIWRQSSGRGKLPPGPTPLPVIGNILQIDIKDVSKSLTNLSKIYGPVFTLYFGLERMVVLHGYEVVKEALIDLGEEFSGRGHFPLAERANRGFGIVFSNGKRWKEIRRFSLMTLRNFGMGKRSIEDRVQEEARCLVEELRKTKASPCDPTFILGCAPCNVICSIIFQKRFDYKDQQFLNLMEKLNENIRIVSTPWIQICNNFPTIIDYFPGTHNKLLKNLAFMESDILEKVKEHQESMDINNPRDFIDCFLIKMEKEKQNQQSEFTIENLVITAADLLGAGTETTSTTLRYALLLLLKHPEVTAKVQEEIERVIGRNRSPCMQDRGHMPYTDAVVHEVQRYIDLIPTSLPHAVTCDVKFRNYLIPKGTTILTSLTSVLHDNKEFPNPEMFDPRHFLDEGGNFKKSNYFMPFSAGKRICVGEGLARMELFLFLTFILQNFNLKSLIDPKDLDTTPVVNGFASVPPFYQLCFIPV
Cytochrome P450 2C9 (Homo sapiens), sequence (P11712 whole entry, looked up): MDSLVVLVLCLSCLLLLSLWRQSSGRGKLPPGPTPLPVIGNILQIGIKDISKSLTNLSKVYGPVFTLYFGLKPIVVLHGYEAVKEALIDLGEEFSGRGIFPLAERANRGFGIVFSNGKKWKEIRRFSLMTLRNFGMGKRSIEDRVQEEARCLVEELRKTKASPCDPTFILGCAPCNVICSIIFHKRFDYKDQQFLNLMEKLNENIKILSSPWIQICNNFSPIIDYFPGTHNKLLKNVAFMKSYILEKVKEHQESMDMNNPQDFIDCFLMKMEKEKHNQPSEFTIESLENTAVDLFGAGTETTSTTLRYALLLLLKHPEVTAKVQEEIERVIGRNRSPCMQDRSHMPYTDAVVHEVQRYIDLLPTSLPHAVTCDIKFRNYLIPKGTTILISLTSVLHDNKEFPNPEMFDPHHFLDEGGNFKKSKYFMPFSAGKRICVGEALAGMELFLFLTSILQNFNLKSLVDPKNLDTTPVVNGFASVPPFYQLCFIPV

`COCCCOc1cc(C[C@@H](C[C@H](N)[C@@H](O)C[C@H](C(=O)NCC(C)(C)C(N)=O)C(C)C)C(C)C)ccc1OC`: the values for the Z-AUC in assay [1], in assay [1] (setting [12]) and in assay [1] (measured here: PEO4 Z-AUC) were 1.16 (inactive), 1.52 and 1.51, respectively. Besides, the z-score in assay [2] (TFE3-RCC UOK109 viability, measured here: UOK109 Z-AUC) turned out to be 1.1; in assay [2] (TFE3-RCC viability, measured here: UOK124 Z-AUC), 0.318; in [2] (TFE3-RCC viability, measured here: UOK145 Z-AUC) it was 1.4.

For `O=S(=O)(c1cccc2cnccc12)N1CCCNCC1`, the Z-AUC was -0.00128 (inactive) in assay [1], -0.265 in [1] (setting [12]) and 0.443 in assay [1] (measured here: PEO4 Z-AUC).

Regarding `COc1ccc2cc3[n+](cc2c1OC)CCc1cc2c(cc1-3)OCO2`, the outcome in [3], in [7], in assay [8], in assay [9] and in [10] was inactive. Moreover, the Potency entry in assay [4] is “inactive”. Moreover, the Potency in assay [5] is 2 µM (active); in assay [11] (parasite line A) it was 0.447 µM (active); in assay [11] (parasite line B), 1.26 µM (active); with 3D7, 2 µM (active); with 7G8, 0.282 µM (active); with AA1029, 0.708 µM (active). The Potency is 1.26 µM (active) in the assay with AS120; 1.41 µM (active) in the assay on ATS189; 1.12 µM (active) with ATS95; 1 µM (active) in the assay on C2A; 0.708 µM (active) in the assay with CP185. The max response in assay [6] is -1.19% (inactive). Moreover, the values for the Z-AUC in assay [1], in assay [1] (setting [12]) and in assay [1] (measured here: PEO4 Z-AUC) were 0.64 (inactive), -0.712 and 0.437, respectively.

For `COc1cc2ncnc(Nc3cccc(Cl)c3)c2cc1OC`, the Z-AUC in [1] is 0.0605 (inactive); in [1] (setting [12]) it was 0.96; in assay [1] (measured here: PEO4 Z-AUC) it was 0.239.

On to `CO[C@@]12[C@H](COC(N)=O)C3=C(C(=O)C(C)=C(N)C3=O)N1C[C@@H]1N[C@@H]12`, for which the Z-AUC in [1] is 0.952 (inactive); in assay [1] (setting [12]), 0.894; in assay [1] (measured here: PEO4 Z-AUC), 1.04.

Turning to `O=C(O)c1ccc(-n2nc(-c3ccccc3O)nc2-c2ccccc2O)cc1`, the values for the Z-AUC in assay [1], in [1] (setting [12]) and in assay [1] (measured here: PEO4 Z-AUC) were 0.434 (inactive), -0.254 and -0.47, respectively.

Take `CC(C)(C)C(=O)OCOP(=O)(COCCn1cnc2c(N)ncnc21)OCOC(=O)C(C)(C)C`: the Z-AUC in assay [1] is 0.383 (inactive); in assay [1] (setting [12]), 0.013; in [1] (measured here: PEO4 Z-AUC), -0.0203.

Take `C[C@@H](CN1CC(=O)NC(=O)C1)N1CC(=O)NC(=O)C1`: the Z-AUC in assay [1] is 1.24 (inactive); in [1] (setting [12]) it was 1.43; in [1] (measured here: PEO4 Z-AUC), 0.873.

As for `CC(C(=O)O)c1ccc2c(c1)CC(=O)c1ccccc1S2` (stereo not drawn), the Z-AUC in [1] is 1.18 (inactive); in assay [1] (setting [12]), 0.703; in [1] (measured here: PEO4 Z-AUC) it was 0.789.
